# According to PubChem BioAssay:
# A number with no mark means an inactive call. No rule for the calls is given here.
# System: Aerobactin synthetase IucA (Klebsiella pneumoniae, hypervirulent)
# Test: IucA enzyme inhibition, biochemical, LOPAC library, absorbance readout (AID 1346212);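 also: 100% = no compound wells and 0% = no enzyme wells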
# Conditions: IucA enzyme assay, absorbance (OD) readout; hits give low values;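 tested at 8 µM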
row,SMILES,remaining activity [%]
1,C[N+](C)(C)CCCCCCCCCC[N+](C)(C)C,91.8
2,CN(CCOc1ccc(C[C@H](Nc2ccccc2C(=O)c2ccccc2)C(=O)O)cc1)c1ccccn1,117
3,CNc1ncnc2c1ncn2[C@@H]1O[C@H](CO)[C@@H](O)[C@H]1O,125
4,CC(=O)NNC(=O)N1Cc2ccccc2Oc2ccc(Cl)cc21,105
5,CC(C)Oc1cccnc1N(C)C1CCN(Cc2ccc(I)cc2)CC1,97.8
6,CNCCCC1c2ccccc2C=Cc2ccccc21,101
7,NC(=O)CNCCC(c1ccccc1)c1ccccc1,118
8,Nc1cc(Cl)c(NC2=NCCN2)c(Cl)c1,118
9,Cc1nc(N=Nc2ccc(C(=O)O)cc2)c(COP(=O)(O)O)c(C=O)c1O,110
10,CNC(=O)[C@H]1O[C@@H](n2cnc3c(N)ncnc32)C(O)[C@H]1O (stereo not given in full),129
11,C[C@@]12C(=O)OC(=O)[C@]1(C)[C@H]1CC[C@@H]2O1,118
12,Cc1ccc2c(c1)C(N1CCN(C)CC1)=Nc1cccnc1N2,126
13,CCCC1O[C@@H]2C[C@H]3[C@@H]4CCC5=CC(=O)C=C[C@]5(C)[C@H]4[C@@H](O)C[C@]3(C)[C@]2(C(=O)CO)O1 (stereo not given in full),115
14,O=C1N=c2cc(Cl)c(Cl)cc2=NC1=O,110
15,C[N+]1(C)[C@@H]2CC(OC(=O)[C@H](CO)c3ccccc3)C[C@H]1[C@@H]1O[C@@H]12 (stereo not given in full),112
16,C=C/C(C)=C/[C@@]1(C)SC(=O)C(C)=C1O,123
17,c1ccc(C2CN3CCSC3=N2)cc1 (stereo not given),92.5
18,CC(=O)[C@@]1(O)CC[C@H]2[C@@H]3CCC4=CC(=O)CC[C@]4(C)[C@H]3CC[C@@]21C,106
19,C#CCN(C)CCCOc1ccc(Cl)cc1Cl,122
20,c1cnc2c(c1)ccc1cccnc12,101

row,SMILES,remaining activity [%]
1,C[C@@H]1[C@@H]2Cc3ccc(O)cc3[C@@]1(C)CCN2CC1CC1,103
2,C[C@]12CC[C@@H]3c4ccc(O)cc4C[C@@H](CCCCCCCCCS(=O)CCCC(F)(F)C(F)(F)F)[C@H]3[C@@H]1CC[C@@H]2O (stereo not given in full),115
3,CCCCS(=N)(=O)CC[C@H](N)C(=O)O (stereo not given in full),92.2
4,CC(=O)Oc1cc(C(C)C)c(OCCN(C)C)cc1C,118
5,CCCCNc1c(C(=O)OCC)c(C)nc2c1cnn2CC,121
6,CC(C)(C)c1ccc(S(=O)(=O)/C=C/C#N)cc1,119
7,COc1ccccc1N1CCN(CCN(C(=O)c2ccc(F)cc2)c2ccccn2)CC1,117
8,CC(COc1ccc(/C=C/c2ccccc2)cc1)[N+](C)(C)C (stereo not given),104
9,N[C@@H](Cc1ccc(F)cc1)C(=O)O,95
10,Cc1ccccc1/C=C/C1=NCCN1,120
11,Nc1ccc(-c2ccc3ccccc3n2)cc1,107
12,Cc1nc(N=Nc2cc(S(=O)(=O)O)c3cc([N+](=O)[O-])cc(S(=O)(=O)O)c3c2)c(COP(=O)(O)O)c(C=O)c1O,118
13,C[C@]12CC[C@@H]3c4ccc(O)cc4CC[C@H]3[C@@H]1CCC2=O,103
14,CC(=O)O[C@H]1C[C@@H]2CC[C@@H]3[C@H](CC[C@@]4(C)[C@H]3C[C@H]([N+]3(C)CCCCC3)[C@@H]4OC(C)=O)[C@@]2(C)C[C@@H]1[N+]1(C)CCCCC1,121
15,COc1ccc(CCn2nnnc2C2(c3ccc(C)cc3)CC2)cc1,115
16,CCCCCCCCCCCCCCCCCC(=O)OC(CC(=O)O)C[N+](C)(C)C (stereo not given),96.1
17,Clc1ccc(N2CCN(Cc3c[nH]c4ncccc34)CC2)cc1,92
18,CN(C)CCCO[C@@H]1[C@H]2OC(C)(C)O[C@H]2O[C@@H]1[C@H](O)CO,113
19,CCCCCCCC/C=C\CCCCCCCC(=O)NCCc1ccc(O)c(O)c1,109
20,CC(C)NC[C@H](O)COc1ccc(CC(N)=O)cc1,115
